The campaign covered roughly 48,000 compounds. About 13,000 (27%) showed an effect of 50% or more. This is one part of the list.
Tested on: Wolbachia pipientis
Experiment: Anti-Wolbachia Cell-Based Screen
Assay type: functional
Design: scale not given: in the data most compounds retested in dose-response had high values
Details: 5 µM

First: Cc1ccc(F)cc1CC(=O)N(CCN1CCOCC1)Cc1ccco1
Second: COc1ccccc1CC(=O)N(CCN1CCOCC1)Cc1ccco1
The “Percent Effect” value of the first is lower: -4.12% for the first, 0.5032% for the second.

First: COc1ccccc1CC(=O)N1CCN(Cc2ccco2)C[C@@H]1C
Second: C[C@@H]1CN(Cc2ccco2)CCN1C(=O)Cc1ccccc1F
The “Percent Effect” value of the first is higher: 136.4% for the first, 87.95% for the second.

Going from `Cc1ccc2c(n1)N(CC1CC1)CCN(Cc1ccco1)C2.O=C(O)C(F)(F)F.O=C(O)C(F)(F)F` to `O=C(O)C(F)(F)F.O=C(O)C(F)(F)F.O=C1N(c2ccsc2)CCC12CCCN(Cc1ccccn1)C2` (stereo not given), the “Percent Effect” value falls from 13.96% to 2.891%.

First: O=C(O)C(F)(F)F.O=C1[C@H]2CN(Cc3ccco3)C[C@H]2CN1c1cncnc1
Second: CC(C)N1CCO[C@H]2CN(C(=O)c3ccncc3F)C[C@H]21.O=C(O)C(F)(F)F
The “Percent Effect” value of the first is higher: 5.677% for the first, -21.77% for the second.

Compared with `Cc1cccc(CNC(Cc2ccsc2)c2nccs2)n1` (stereo not given), `Cc1cccc(C)c1NC(=O)CNC(C)Cc1ccsc1` (stereo not given) is lower in “Percent Effect” value: 152.6% for the first, -3.648% for the second.

Going from `Cc1cc(N2CCC(NC(C)Cc3ccsc3)CC2)nc(C)n1` (stereo not given) to `Clc1cncc(N2CCN(Cc3ccon3)CC2)n1`, the “Percent Effect” value rises from 1.122% to 98.12%.

Going from `Fc1ccccc1CN1CCCC2(CCN(c3ncccn3)C2)C1` (stereo not given) to `c1cnc(N2CCCC3(CCN(Cc4cccs4)C3)C2)nc1` (stereo not given), the “Percent Effect” value rises from -4.552% to 109.3%.

First: O=C(NCc1ccccn1)[C@]12COC[C@H]1CN(C1CCC1)C2.O=C(O)C(F)(F)F.O=C(O)C(F)(F)F
Second: O=C(NCc1ccccn1)[C@]12COC[C@H]1CN(Cc1ccsc1)C2.O=C(O)C(F)(F)F.O=C(O)C(F)(F)F
The “Percent Effect” value of the first is lower: -13.49% for the first, 103% for the second.

Compared with `Cc1nc(CN2CCOCC3(CCN(c4ncccn4)C3)C2)cs1.O=C(O)C(F)(F)F.O=C(O)C(F)(F)F` (stereo not given), `O=C(O)C(F)(F)F.O=C(O)C(F)(F)F.c1ccc(N2CCC3(COCCN(Cc4cccs4)C3)C2)nc1` (stereo not given) is higher in “Percent Effect” value: -16.84% for the first, 103.3% for the second.

First: O=C(O)C(F)(F)F.c1cnc(N2CCOCC3(CCCN(Cc4cc[nH]n4)C3)C2)nc1 (stereo not given)
Second: CC(C)CN1CCCC2(CCN(c3ccccn3)C2)C1.O=C(O)C(F)(F)F (stereo not given)
The “Percent Effect” value of the first is lower: -14.28% for the first, 0.9995% for the second.

First: CN(C)C[C@]12COC[C@H]1CN(Cc1ccccn1)C2.O=C(O)C(F)(F)F.O=C(O)C(F)(F)F.O=C(O)C(F)(F)F
Second: O=C(O)C(F)(F)F.O=C(O)C(F)(F)F.O=C(O)C(F)(F)F.c1ccc(CN2CCCC3(CCN(Cc4cccs4)C3)C2)nc1 (stereo not given)
The “Percent Effect” value of the first is lower: -16.37% for the first, 118.7% for the second.

Compared with `CCC(CC)CN1CCC2(CCCN(c3ncccn3)C2)C1` (stereo not given), `O=C(O)C(F)(F)F.c1ccc(N2CCCC3(CCN(Cc4ccsc4)C3)C2)nc1` (stereo not given) is higher in “Percent Effect” value: -25.35% for the first, 92.47% for the second.

Compared with `c1cc([C@H]2C[C@@H]3CCN(Cc4nccs4)C[C@H]3O2)ncn1`, `Cn1ccnc1CN1CC2(CCN(Cc3ccncc3)C2)C1` is lower in “Percent Effect” value: -0.9402% for the first, -5.589% for the second.

Going from `COCC1CC2(CCNCC2)CN1c1ncccn1` (stereo not given) to `Cl.O=C(C1CC=CC1)N1CCC2(CC1)CNCCO2`, the “Percent Effect” value falls from -4.112% to -11.15%.

Compared with `O=C(O)C(F)(F)F.O=C(O)C(F)(F)F.c1ccc(CN2CCCC3(CCN(CC4CCCO4)CC3)C2)nc1` (stereo not given), `Fc1cnc(N2CCCC3(CCN(Cc4ccsc4)C3)C2)nc1.O=C(O)C(F)(F)F.O=C(O)C(F)(F)F` (stereo not given) is lower in “Percent Effect” value: 98.44% for the first, -8.586% for the second.

Compared with `c1cc(CN2CCN(Cc3ccon3)C3(CCCCC3)C2)no1`, `c1cc(CN2CCSC3(CCCCC3)C2)no1` is lower in “Percent Effect” value: -15.56% for the first, -28.1% for the second.

First: CCN1CCN(c2cncc(Cl)n2)CC1
Second: CCN1CCN(Cc2nc(C)no2)CC1
The “Percent Effect” value of the first is higher: 88.05% for the first, 8.697% for the second.

Compared with `CCN1CCN(Cc2csc(C(C)C)n2)CC1`, `O=C(c1cnn2c1OCCC2)N1CCC2(CC1)OCCO2` is lower in “Percent Effect” value: -0.2652% for the first, -3.54% for the second.

First: CC(C)(O)CNc1ccc(C#N)c(C(F)(F)F)c1
Second: Cn1cc(C2=CCN(CCCOc3ccc(C(N)=O)cc3)CC2)cn1
The “Percent Effect” value of the first is higher: 7.337% for the first, -2.558% for the second.

First: O=C(C1CCCCC1)N1CCC2(CC1)OCCO2
Second: O=C(C1CCCC1)N1CCC2(CC1)OCCO2
The “Percent Effect” value of the first is higher: 92.72% for the first, -31.13% for the second.

First: O=C(C1CCC1)N1CCC2(CC1)CNCCO2
Second: CS(=O)(=O)N1CCC(C(=O)N2CCC3(CC2)OCCCO3)CC1
The “Percent Effect” value of the first is lower: -23.25% for the first, 6.012% for the second.

First: O=C(C1CC(=O)N(c2ccccc2Br)C1)N1CCC2(CC1)OCCO2 (stereo not given)
Second: O=C(C1CC=CC1)N1CCC2(CC1)OCCO2
The “Percent Effect” value of the first is lower: -9.549% for the first, 105.5% for the second.

In the case of `O=C(C1CCN(S(=O)(=O)N2CCCC2)CC1)N1CCC2(CC1)OCCO2`, the “Percent Effect” value is reported as 110.6%.

Source: ChEMBL document CHEMBL3988442, “University of Dundee, Small-Polar-MMV Screening Library” (2021)
